Screening results from PubChem BioAssay.
CDK5 inh: CDK5/p35 (human) kinase inhibition | Recombinant CDK5/p35, ADP-Glo luminescence, 60 min | Q00535+Q15078 | actives 0.01% (n = 330,000) | AID 488839 | inhibition, % at 10 µM;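 active means highest replicate inhibition of at least 50% and at least 75% of replicates reaching 50%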
SUMO Mot1 rescue: blocks SUMOylation pathway, rescuing yeast Mot1-301 growth. S. cerevisiae Mot1-301 growth rescue, ATP luminescence, 38.5C; percent above DMSO median, 100 means doubled. growth rescue, % at 18.8 µM. actives 1% (n = 320,000);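 active means every valid replicate shows activation above 250% relative to neutral control wells; inactive means the rest, any valid replicate at or below 250%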
N-glyco inh: N-linked glycosylation inhibition. actives 0.23% (n = 360,000). D54 ERlucT glycosylation luciferase reporter, 24 h; percent of 100 nM tunicamycin response. AID 588692. reporter increase, % at 12.5 µM;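 active means mean luciferase reporter signal, scaled so untreated is 0 and the glycosylation-blocking control 100, at or above a set limit in every replicate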;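 further: luciferase carries N-glycosylation sites so blocking glycosylation raises the light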
Casp6 inh: blocks human caspase-6 cleavage activity; P55212; purified caspase-6, Z-VEID-R110 cleavage fluorescence; inhibition, % at 12.5 µM; actives 0.53% (n = 350,000);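 active means mean inhibition across replicates at least about 35%, with every replicate also reaching that limit, limit read from the data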
NSD2 inh: NSD2 (human) methyltransferase inhibition. O96028. NSD2 peptide methylation, AlphaScreen, 120 min. inhibition, % at 12.5 µM. actives 0.54% (n = 310,000); in the data active means inhibition above about 50%
ALR H2O2 inh: human ALR oxidase inhibition via reduced H2O2. P55789. purified ALR, DTT oxidation, H2O2 HRP-luminol luminescence. inhibition, % (test concentration not listed). actives 3.8% (n = 290,000). AID 485317;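 active means mean replicate inhibition above about 79%, with every replicate also reaching it, limit read from the data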
A number is an active result; n = inactive; x = no result shown. In the library only some 3.9% were active in any assay of this set; here they are far more common.

SMILES	CDK5 inh	SUMO Mot1 rescue	N-glyco inh	Casp6 inh	NSD2 inh	ALR H2O2 inh
O=C(O)c1ccc(NC(=S)Nc2ccccc2)cc1	n	n	n	n	n	98.8
CNC(=S)N1CCN(c2ccc(OC)cc2)CC1	n	n	n	x	n	96
COCCn1c(SCC(=O)Nc2ccc3[nH]c(=O)[nH]c3c2)nc2ccccc21	n	n	n	n	n	91.1
COc1ccc(-c2nc(SC(CC(=O)NCc3ccccc3)c3ccc(OC)c(OC)c3)n[nH]2)cc1 (configuration not stated)	n	n	n	n	n	95
O=C(NNC(=O)c1cc(Br)c(Br)s1)c1csc(N2CCOCC2)n1	n	346.6	n	n	n	n
O=C(Nc1ccccc1N1CCOCC1)c1ccc2c(c1)OCCO2	n	n	n	n	n	n
CCCC(=O)Nc1ccc2c(c1)OC[C@@H](C)N(C(=O)Cc1ccccn1)C[C@@H](C)[C@H](OC)CN(C)C2=O	x	x	x	n	x	x
CCNS(=O)(=O)c1ccc(OC)c(C(=O)NC2CCCCC2)c1	n	323	n	x	x	n
Cc1ccc(NC2=CC(=O)CC(c3ccco3)C2)c(N)c1 (configuration not stated)	n	n	n	x	n	98
O=C(NN=C1CCCC1)c1n[nH]c2c1CCCC2	n	n	n	n	n	99
O=C(Cc1cccnc1)N[C@H]1CC[C@H](CCn2cc(-c3ccccc3F)nn2)O[C@@H]1CO	x	x	x	n	x	x
O=C(O)c1cccc(NC(=O)c2cn(-c3ccccc3)nc2-c2ccc([N+](=O)[O-])cc2)c1	n	n	n	n	n	n
CCOc1ccc(C(=O)Nc2ccc(N3CCN(C(C)=O)CC3)cc2)cc1[N+](=O)[O-]	n	n	n	n	n	n
COc1cccc(C2C(C(=O)Nc3ccccc3)=C(C)N=c3s/c(=C/c4ccc(OCC(=O)O)cc4)c(=O)n32)c1 (configuration not stated)	n	n	n	x	n	97
C[C@@H]1CN([C@@H](C)CO)C(=O)c2cc(C#Cc3ccc(F)cc3)cnc2O[C@H]1CN(C)S(C)(=O)=O	x	x	x	n	x	x
CC(=O)N(C)C[C@@H]1Oc2cc(-c3ccccc3F)ccc2S(=O)(=O)N([C@@H](C)CO)C[C@H]1C	x	x	x	n	x	x
O=C(O)C[C@H]1CC[C@H](NC(=O)Nc2cc(F)ccc2F)[C@H](CO)O1	x	x	x	n	x	x
Cc1csc(/C(=N/OC(=O)c2ccco2)C(N)=O)n1	n	n	n	n	n	96.6
Cc1noc(C)c1NC(=O)N(C)C[C@H]1OCCCC[C@H](C)Oc2ccc(NC(=O)NC(C)C)cc2C(=O)N([C@@H](C)CO)C[C@H]1C	x	x	x	n	x	x
CCC(=O)Nc1ccc2c(c1)nc1n2CCSC1	n	n	n	x	n	98.7
COc1ccc(CNC(=O)C[C@H]2CC[C@@H](NC(=O)c3cccc(F)c3)[C@H](CO)O2)cc1	x	x	x	n	x	x
CC(C)NC(=O)N1C[C@H]2[C@@H](c3ccccc31)[C@H](CO)N2C(=O)c1ccc(F)cc1	x	x	x	n	x	x
CCCS(=O)(=O)N1CCN=C1SCc1ccc(F)cc1	n	n	n	n	n	92
COc1cc(-c2csc(C)n2)ccc1O	n	n	n	x	n	96
Cc1nn(-c2ccccc2)c(C)c1-c1cc(C(=O)N/N=C/c2ccc(O)cc2)[nH]n1	n	n	n	n	n	97
SMILES	CDK5 inh	SUMO Mot1 rescue	N-glyco inh	Casp6 inh	NSD2 inh	ALR H2O2 inh
O=C(c1cccnc1)N1CC2(C1)[C@@H](c1ccccc1)[C@H](CO)N2Cc1cccnc1	x	x	x	n	x	x
Cc1nnc(SCC(=O)NC2CCCCC2)n1-c1ccccc1	x	x	n	n	n	x
COc1ccc(C=C2C(=O)OC(C)(C)OC2=O)cc1OC	n	n	n	n	n	x
c1ccc2c(NC3CCCC3)nnc(NC3CCCC3)c2c1	n	n	n	x	x	98.4
COc1cccc(-c2nc(CS(=O)(=O)CC(=O)NCCCN3CCN(C)CC3)c(C)o2)c1	n	n	n	n	n	98.5
CCOC(=O)N1CCN(C(=O)c2cc(-c3ccc(OCC)cc3)nc3ccccc23)CC1	n	n	n	x	n	n
C/C=C/c1ccc([C@@H]2[C@@H](CN(C)C(=O)C3CC3)N(C(=O)C3CC3)[C@H]2CO)cc1	x	x	x	n	x	x
COCC(=O)Nc1ccc2c(c1)[C@@H]1C[C@@H](CC(=O)NCc3ccccn3)O[C@@H](CO)[C@@H]1O2	x	x	x	n	x	x
O=C(COC(=O)CSc1ccc([N+](=O)[O-])cc1)NCC1CCCO1 (configuration not stated)	n	n	n	n	n	99.0
COCC(=O)N(C)C[C@H]1Oc2cc(C3=CCCCC3)ccc2S(=O)(=O)N([C@H](C)CO)C[C@@H]1C	x	x	x	n	x	x
C[C@H](CO)N1C[C@H](C)[C@@H](CN(C)C(=O)CN(C)C)Oc2cc(C3=CCCC3)ccc2S1(=O)=O	x	x	x	n	x	x
